Screens deposited in PubChem BioAssay by National Center for Advancing Translational Sciences (NCATS).
HTT promoter inh: Primary qHTS for Identification of Small Molecule Inhibitors of Huntingtin Promoter Activity; 48,000 tested, 0.93% active; AID 1508623, 2021; HEK293 HTT promoter firefly luciferase reporter, 24 h; Potency, µM (titrated, usually from 57.5 µM), actives largely listed as inhibitors; further: nearly all actives have a fitted effect of over 50% in size
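Firefly luciferase readout (Dual-Glo, 10 min RT) after 24 h, 37 °C compound exposure (final up to 57.5 uM) of HEK293 reporter cells cultured 24 h beforehand; PTC124 at 50 uM final as control inhibitor; activity scaled vehicle 0%, zero RLU -100%.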
p53null 32C kill: qHTS Screen for Compounds that Selectively Target Cancer Cells with p53 Mutations: Cytotoxicity of p53 Null Cells at the Permissive Temperature; H1299-neo p53 null cells, ATP luminescence, 24 h, 32C; Potency, µM (doses to about 46.1 µM), most hits filed as cytotoxic; 55,000 tested, 0.62% active; further: nearly all actives have a fitted effect of over 55% in size
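Cells lacking p53 (H1299-neo) are plated at 600 per well and allowed to settle overnight at 37C. Test compounds (up to 46 uM) are added and held 24 hours at 32C, then ATP is quantified by luminescence.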
DRV1 agonist: qHTS for Agonists of Human Resolvin D1 Receptor DRV1. Probable G-protein coupled receptor 32 (Homo sapiens), O75388. CHO-K1 GPR32 beta-arrestin PathHunter luminescence, 90 min; zero percent set by DMSO-only wells. activation, % at 76.9 µM. 48,000 tested, 2.5% active. AID 1346428, 2018;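 active means activation of at least 60% and not above a set upper limit, about 1 call in 100 departs from these limits; inconclusive means activation of 40% to 60%, or above that upper limit; inactive means activation under 40%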
Target sequence (O75388 whole entry, looked up): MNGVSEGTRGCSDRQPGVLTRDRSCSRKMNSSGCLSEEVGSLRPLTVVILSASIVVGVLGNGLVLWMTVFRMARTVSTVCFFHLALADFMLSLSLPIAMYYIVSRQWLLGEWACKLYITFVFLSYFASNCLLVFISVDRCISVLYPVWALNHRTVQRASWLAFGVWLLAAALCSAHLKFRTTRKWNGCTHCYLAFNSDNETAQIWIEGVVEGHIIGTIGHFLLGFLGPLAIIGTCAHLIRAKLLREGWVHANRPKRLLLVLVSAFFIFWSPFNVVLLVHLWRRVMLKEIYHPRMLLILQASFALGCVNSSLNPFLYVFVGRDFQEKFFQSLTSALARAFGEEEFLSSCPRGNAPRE
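GPR32 activation in stably transfected CHO-K1 cells, detected as beta-arrestin recruitment by enzyme-fragment complementation. Compound exposure: 90 min, 37 °C.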
HTT-AS promoter: Primary qHTS for Identification of Small Molecule Activators of Huntingtin-Antisense Promoter Activity. 48,000 tested, 0.24% active. HEK293 HTT-AS promoter firefly luciferase reporter, 24 h; response scale: percent change from vehicle, -100% = no light. Potency, µM (highest dose often 57.5 µM), hits mostly activators; further: nearly all actives have a fitted effect of over 55% in size
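HEK293 cells carrying firefly luciferase reporters were seeded at 2,500 per well in Opti-MEM and cultured for 24 h. They were then treated with compounds at up to 57.5 uM final for 24 h at 37 degrees C before Dual-Glo luminescence readout.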
p53null 39C kill: qHTS Screen for Compounds that Selectively Target Cancer Cells with p53 Mutations: Cytotoxicity of p53 Null Cells at the Nonpermissive Temperature | H1299 p53-null (neo) cells, 39C, ATPlite viability, 24 h | Potency, µM (titrated, usually from 46.1 µM), hits mostly cytotoxic | 55,000 tested, 0.97% active | AID 904, 2007; further: nearly all actives have a fitted effect of over 50% in size
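Cells seeded at 600/well, 37C overnight. Compound added (up to 46 uM), plates shifted to 39C for 24 hr. ATPlite added, luminescence read after 20 min at room temperature.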
Of the large screens only hits and unclear results are named; the others gave an inactive call; ! = a repeat was not active. Only some compounds are listed: those with a hit (about 3.9% of all), similar ones and a draw of the others. Unless noted, the call rests on the fitted dose curve; in most records, active means well fitted curve in the direction sought with a large enough effect; inconclusive means small, poorly fitted or top-dose-only effect, or another doubt; inactive means no such curve, though single readings can be large; an effect the other way counts as inactive or inconclusive.

COc1ccccc1N1CCN(CC(O)COc2cccc3ccccc23)CC1 (configuration not stated)	DRV1 agonist 97! (no result: p53null 32C kill, p53null 39C kill)
CCOc1ccc(CNCc2c(C(=O)O)c(C)n(Cc3ccc(C)cc3)c2C)cc1	none
CCOc1ccc(-c2nc(CSCC(=O)N3CCN(c4ccc(F)cc4)CC3)c(C)o2)cc1	none
FC(F)(F)c1ccc(C=Cc2nc(COc3ccc(CCCCn4ccnn4)cc3)co2)cc1	HTT promoter inh inconclusive (no result: p53null 32C kill, DRV1 agonist, p53null 39C kill)
COc1ccc(C(=O)Nc2ccc3c(c2)OCCO3)cc1	p53null 32C kill 11µM, p53null 39C kill 11µM (no result: HTT promoter inh, DRV1 agonist, HTT-AS promoter)
Cc1nn(C(C)C(=O)N2CCN(c3ccc(Cl)cc3)CC2)c(=O)c2cc3occc3n12 (configuration not stated)	HTT promoter inh 25µM
Cc1ccc(C)c(NC(=O)CSc2nnc3[nH]c(=O)cc(-c4ccccc4)n23)c1	p53null 32C kill 1.6µM, HTT-AS promoter inconclusive, p53null 39C kill inconclusive
Nc1ccc(C(=O)N2CC3CC(CN(Cc4ccccc4)C3)C2)cc1	none (no result: p53null 32C kill, p53null 39C kill)
OC[C@H]1O[C@@H](n2cnc3c(=S)nc[nH]c32)[C@H](O)[C@@H]1O	HTT promoter inh inconclusive (no result: p53null 32C kill, p53null 39C kill)
CCOc1ccc(-c2nc(CSCC(=O)N3CCN(c4cccc(C(F)(F)F)c4)CC3)c(C)o2)cc1	HTT promoter inh 16µM
CNC(=O)c1c(F)cccc1Nc1nc(Nc2cc3c(cc2OC)CCN3C(=O)CN(C)C)nc2[nH]ccc12	HTT promoter inh inconclusive (no result: p53null 32C kill, DRV1 agonist, p53null 39C kill)
COC(=O)c1ccc(Nc2nc(-c3ccc(C)cc3)nc3ccccc23)cc1	p53null 32C kill inconclusive, p53null 39C kill 16µM
COc1cccc(-c2nc(CS(=O)(=O)CC(=O)NCCc3ccc(OC)cc3OC)c(C)o2)c1	none
N#CC[C@H](C1CCCC1)n1cc(-c2ncnc3[nH]ccc23)cn1	HTT-AS promoter inconclusive (no result: p53null 32C kill, DRV1 agonist, p53null 39C kill)
O=C(NC1CCCCC1)c1ccc(Cn2c(SCc3ccccc3F)nc3cccnc32)cc1	HTT promoter inh inconclusive
COc1ccc(S(=O)(=O)Nc2cccc(-c3ccc(N4CCC(C)CC4)nn3)c2)c(OC)c1	p53null 32C kill 12.6µM, p53null 39C kill 12.6µM (no result: HTT promoter inh, HTT-AS promoter)
Cc1ccc(CNC(=O)CN(c2ccc(C)cc2)S(=O)(=O)c2c(C)nn(C)c2C)cc1	none
O=C(Cn1nnc(-c2ccc(OCc3ccccc3F)cc2)n1)N1CCOCC1	none (no result: HTT promoter inh, DRV1 agonist, HTT-AS promoter)
CC(C)(C)c1ccc(C(=O)Nc2nnc3n2CCS3)cc1	p53null 32C kill 10µM, HTT-AS promoter inconclusive, p53null 39C kill inconclusive
Ic1ccc(N2CCN(Cc3c[nH]c4ncccc34)CC2)cc1	DRV1 agonist 76 (no result: HTT promoter inh, p53null 32C kill, HTT-AS promoter, p53null 39C kill)
COc1ccccc1-c1cccc(-c2c(O)c3cc(C#N)c(Cl)cc3[nH]c2=O)c1	none (no result: p53null 32C kill, DRV1 agonist, p53null 39C kill)
CN(C)Cc1cccc(N=C(c2ccccc2)c2c(O)[nH]c3cc(C(=O)N(C)C)ccc23)c1	HTT promoter inh inconclusive (no result: p53null 32C kill, DRV1 agonist, p53null 39C kill)
COc1ccc(C2C=C(c3ccccc3)Nc3nc(NS(=O)(=O)c4ccc(C)cc4)nn32)cc1 (configuration not stated)	DRV1 agonist inconclusive
Cc1cc(Nc2cccc(Cl)c2)nc2ccc(NC(=O)Cc3cccc(C(F)(F)F)c3)cc12	HTT promoter inh inconclusive, p53null 39C kill inconclusive
Cc1cc2ccccc2n1-c1ccc(C(=O)N2CCC(C(=O)NCc3ccc(Cl)cc3)CC2)s1	HTT promoter inh 14µM
COc1cccc(Cn2cnc3c2c(=O)n(C)c(=O)n3C)c1	HTT promoter inh 14.1µM, p53null 39C kill inconclusive
Cc1nc(C2CCCCC2)c(-c2ccc(S(N)(=O)=O)c(F)c2)o1	none (no result: p53null 32C kill, p53null 39C kill)
Nc1nccc(-c2ccc3noc(-c4ccc(Cl)cc4)c3c2)n1	HTT promoter inh inconclusive (no result: p53null 32C kill, DRV1 agonist, p53null 39C kill)
CCS(=O)(=O)c1ccccc1C(=O)N1CCN(c2nc3ccccc3s2)CC1	HTT promoter inh 14µM
COc1ccc2[nH]cc(CCNC(=O)Nc3ccccc3C)c2c1	none
COc1ccc(NS(=O)(=O)c2ccc(N3CCCCS3(=O)=O)cc2)cc1Cl	HTT promoter inh 14.1µM
CC(C)c1noc(N2CCC(COc3ccc(-c4ccc(S(C)(=O)=O)cc4)nc3)CC2)n1	none (no result: p53null 32C kill, DRV1 agonist, p53null 39C kill)
CC(=O)N1c2ccc(S(=O)(=O)NCCC(=O)Nc3ccc(Br)c(C)c3)cc2CC1C (configuration not stated)	HTT promoter inh inconclusive, DRV1 agonist 69
Cc1ccc(-c2cc(-c3ccccc3)no2)c(O)c1	p53null 32C kill 7.9µM (no result: HTT promoter inh, DRV1 agonist, HTT-AS promoter, p53null 39C kill)
Cc1ccc(CSc2nc3cccnc3n2Cc2ccc(C(=O)NCCc3cccs3)cc2)cc1	p53null 32C kill 4.5µM, HTT-AS promoter inconclusive, p53null 39C kill 4µM
O=C(NCc1ccc(Cl)cc1)C1CCC(CNS(=O)(=O)c2ccccc2)CC1 (configuration not stated)	DRV1 agonist 83.0
COc1cc2ccccc2cc1C(=O)N1CCN(c2nc3ccc(F)cc3s2)CC1	HTT promoter inh inconclusive
O=S(=O)(O)c1cc(I)c(O)c2ncccc12	DRV1 agonist 105 (no result: p53null 32C kill, p53null 39C kill)
Cc1cccc(N2CCN(C(=O)C3CCN(c4ncnc5c4nc4n5CCCCC4)CC3)CC2)c1C	HTT promoter inh inconclusive
CCC[C@H](NC(=O)C(C#N)=Cc1cccc(Br)n1)c1ccccc1	HTT promoter inh inconclusive (no result: p53null 32C kill, DRV1 agonist, p53null 39C kill)
COCCCNC(=O)Cn1c(=O)n(-c2ccc(Cl)cc2)c(=O)c2c3c(sc21)CCCCC3	DRV1 agonist 60
COc1ccc2sc(N(Cc3cccnc3)C(=O)c3cccs3)nc2c1	HTT promoter inh 14µM
Cc1cc(Nc2cccc(C(F)(F)F)c2)nc2ccc(NC(=O)c3cccc(Cl)c3)cc12	HTT promoter inh inconclusive, p53null 39C kill 13µM
CC(=O)[C@]1(O)Cc2c(O)c3c(c(O)c2[C@@H](O[C@H]2C[C@H](N)[C@@H](O)[C@H](C)O2)C1)C(=O)c1ccccc1C3=O	HTT promoter inh inconclusive (no result: p53null 32C kill, DRV1 agonist, p53null 39C kill)
Cc1ccc(C)c2sc(N3CCN(C(=O)c4ccco4)CC3)nc12	DRV1 agonist 88
Cc1ccc(NC(=O)CSc2nnc3[nH]c(=O)cc(-c4ccccc4)n23)cc1Cl	p53null 32C kill 4µM, HTT-AS promoter 14µM, p53null 39C kill inconclusive
CCC(C)NC(=O)CSCc1nc(-c2ccc(C)cc2)oc1C (configuration not stated)	HTT promoter inh inconclusive
O=C(Nc1c(Cl)cccc1Cl)c1cc(-c2cccc(O)c2)on1	DRV1 agonist 105, p53null 39C kill 13µM (no result: HTT promoter inh, HTT-AS promoter)
CCn1c(=N)n(CC(O)COc2ccccc2)c2ccccc21 (configuration not stated)	none
